GC-A act: GC-A stimulated cGMP production enhancers – HEK293 GC-A cells, cGMP TR-FRET, EC30 ANP, primary screen; activation, % at 10 µM; 0% at EC30 ANP, 100% saturating ANP; Atrial natriuretic peptide receptor 1 (Homo sapiens), P16066; actives 0.14% (n = 370,000); in the data active means activation above about 40%
ALR H2O2 inh: inhibitors of human ALR sulfhydryl oxidase, primary screen, biochemical, H2O2 detection, HRP-luminol luminescence, single point. inhibition, % (concentration not given with the values). actives 3.8% (n = 290,000). FAD-linked sulfhydryl oxidase ALR (Homo sapiens), P55789. purified ALR, DTT oxidation. AID 485317, 2010;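 active means mean replicate inhibition above about 79%, with every replicate also reaching it, limit read from the data; inconclusive means only one of the two criteria met; inactive means mean below limit and not every replicate reaching it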
HDAC3 inh: HDAC3 deacetylase inhibitors, primary screen, biochemical, fluorescence, cell-free homogeneous. actives 0.15% (n = 320,000). recombinant HDAC3, fluorogenic peptide/trypsin coupled. inhibition, % at 8.3 µM. Histone deacetylase 3 (Homo sapiens), O15379; in the data active means inhibition above about 26%, passing the limit was not always enough; inconclusive means no clear call, values can overlap the other calls
NPR2 activator: human GC-B receptor activators, primary screen, HEK293 GC-B cells, cGMP TR-FRET, EC30 CNP. Atrial natriuretic peptide receptor 2 (Homo sapiens), P20594. 0% at EC30 CNP, 100% saturating CNP. activation, % at 10 µM. actives 0.11% (n = 370,000);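 active means activation at 10 µM reaching about 35% in either raw or pattern-adjusted values, limit read from the data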
Target sequence (P20594 whole entry, looked up): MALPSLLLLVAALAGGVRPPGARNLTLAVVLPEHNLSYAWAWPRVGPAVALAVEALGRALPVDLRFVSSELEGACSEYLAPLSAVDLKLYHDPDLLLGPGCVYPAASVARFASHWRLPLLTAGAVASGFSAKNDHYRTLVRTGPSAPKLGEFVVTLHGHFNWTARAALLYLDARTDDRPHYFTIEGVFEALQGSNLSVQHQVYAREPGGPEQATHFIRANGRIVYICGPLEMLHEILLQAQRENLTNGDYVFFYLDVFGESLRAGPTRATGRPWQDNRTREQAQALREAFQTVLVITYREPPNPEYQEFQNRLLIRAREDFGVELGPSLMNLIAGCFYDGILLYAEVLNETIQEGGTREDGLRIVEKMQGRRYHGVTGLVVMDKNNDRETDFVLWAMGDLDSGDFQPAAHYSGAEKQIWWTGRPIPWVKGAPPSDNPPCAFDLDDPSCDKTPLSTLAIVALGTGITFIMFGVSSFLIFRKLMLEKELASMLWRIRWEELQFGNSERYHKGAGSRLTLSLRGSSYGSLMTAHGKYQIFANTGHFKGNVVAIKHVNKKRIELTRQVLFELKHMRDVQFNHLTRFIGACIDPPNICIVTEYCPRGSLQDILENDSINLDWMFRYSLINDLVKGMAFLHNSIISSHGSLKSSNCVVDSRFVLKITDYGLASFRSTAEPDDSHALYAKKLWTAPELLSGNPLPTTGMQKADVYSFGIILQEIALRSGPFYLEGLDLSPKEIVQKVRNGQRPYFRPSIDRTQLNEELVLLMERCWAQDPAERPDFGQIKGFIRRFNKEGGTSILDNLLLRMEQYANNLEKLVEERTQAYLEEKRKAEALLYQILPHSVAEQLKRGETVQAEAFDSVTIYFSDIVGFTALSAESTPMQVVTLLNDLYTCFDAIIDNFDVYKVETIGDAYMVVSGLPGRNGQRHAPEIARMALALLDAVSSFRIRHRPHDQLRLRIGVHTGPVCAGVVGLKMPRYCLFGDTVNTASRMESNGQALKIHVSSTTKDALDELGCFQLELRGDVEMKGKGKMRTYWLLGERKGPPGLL
* marks the source's active call; other numbers are inactive results; ? = inconclusive; · = not tested or not shown. The sample as a whole holds a higher share of hits than the screen did.

SMILES | GC-A act | ALR H2O2 inh | HDAC3 inh | NPR2 activator
NNC(=O)c1ccc(O)cc1O | -4.0 | 98.9* | 7.5 | 2.5
O=C(CC(=O)NCCc1ccccc1)NCCc1ccccc1 | 3.0 | -8.5 | -0.6 | -1.2
COc1ccccc1[C@]1(C)ON(c2ccccc2C(F)(F)F)C1=O | -4.1 | -5.7 | 4.1 | 6.6
C/C(=N\Nc1nc2ccccc2[nH]1)c1ccc2c(c1)OCO2 | -0.3 | 99.7* | 2.4 | -0.1
Cc1cc(=O)[nH]c2ccc(S(=O)(=O)Nc3ccc(O)cc3)cc12 | -2.1 | 99.4* | 4.4 | 2.1
Cc1ccc(N2CCN(S(=O)(=O)N3CCCCC3)CC2)cc1C | 4.8 | 3.4 | -0.7 | 1.3
COc1ccc(-n2c(SCC(=O)Nc3ccc(Oc4ccccc4)cc3)nnc2-c2ccc(C)cc2)cc1 | 1.2 | · | · | 5.5
COc1ccc(NC(=O)CSCC(=O)NCc2ccco2)cc1 | -0.6 | 54.6 | 0.2 | -4.8
O=C(CSc1nnc(SCc2cccc3ccccc23)s1)Nc1ccc(Oc2ccccc2)cc1 | -4.3 | · | · | 9.6
CC(=O)Nc1ccc(SCCCC(=O)c2ccccc2)cc1 | -4.3 | 33.6 | 3.4 | -2.5
O=C(C/C=N\OCc1ccc([N+](=O)[O-])cc1)Nc1ccccc1 | -3.2 | -14.2 | 0.0 | -3.8
COc1ccc(-n2c(SCC(=O)Nc3cc(C)on3)nc3ccc(O)cc3c2=O)cc1OC | 58.2* | 27.1 | -2.2 | -2.0
C=CCC[C@H](Cc1ccc(F)cc1)C(=O)OC[C@@H](Cc1c[nH]c2ccccc12)NC(=O)[C@@H](CC=C)CC(=O)N(CCO)Cc1ccccc1 | -2.1 | 6.1 | 40.0* | -7.8
COCCn1c(SCC#N)nnc1-c1ccccc1 | 3.7 | -13.3 | -2.0 | 2.4
C=CCn1c(SCC(=O)Nc2ccccc2C)nc2sc(C)c(C)c2c1=O | -8.4 | -3.3 | -3.6 | -11.0
CC(C)C(=O)N(c1ccc2oc(=O)sc2c1)S(=O)(=O)c1ccccc1 | -1.0 | 95.8* | 1.1 | 9.0
COc1ccc(C(=O)NC(=S)NNC(=O)c2ccc(O)cc2)cc1[N+](=O)[O-] | -3.3 | 97.0* | 1.3 | 1.2
COc1ccc(C(=O)NCCNc2nc3ccc(C)cc3cc2C#N)cc1OC | 1.9 | 90.1* | 1.6 | 8.6
COC(=O)CCC(=O)N1CCC(CCC(=O)NCc2ccc(F)cc2)CC1 | -1.5 | -8.9 | -5.3 | 5.9
Nc1nnc(SCC(=O)N2CCN(c3ccccc3)CC2)n1-c1ccccc1 | 0.1 | 98.2* | -9.7 | 4.8
O=C(CSC1=NCCS1)Nc1nc2ccccc2s1 | 5.5 | 90.4* | -0.2 | -0.5
COc1cc(OC)c(C2C=CC(=O)CC2)c(OC)c1 (stereo not given) | 1.2 | · | · | -2.1
Cc1[nH]n(-c2ccccc2)c(=S)c1C=Nc1cccc([N+](=O)[O-])c1 | 5.2 | -3.3 | 55.0* | -3.6
COc1ccc(CC(=O)N/N=C(\C)CC(=O)Nc2ccc(N(C)C)cc2)cc1 | -7.3 | 94.5* | -3.7 | -3.0
CCC(=O)N1CCN=C1SCc1ccccc1Cl | 3.1 | 99.7* | 0.0 | 2.0
SMILES | GC-A act | ALR H2O2 inh | HDAC3 inh | NPR2 activator
O=[N+]([O-])c1ccc(NCc2ccccc2N2CCC(CO)CC2)nc1 | -1.1 | 4.8 | 0.7 | 0.0
COc1ccc(OC)c(CNc2ccc3c(c2)nc(C)n3C)c1 | -7.0 | 85.0* | -1.8 | -0.9
O=C(c1cc(S(=O)(=O)NCc2ccco2)ccc1Br)N1CCOCC1 | -2.8 | 0.7 | 0.9 | -2.2
N#Cc1ncc(C(F)(F)F)cc1Sc1ccc(N)cc1 | 0.5 | 82.2* | 4.2 | 0.7
COC(=O)[C@]12C[C@H](CC(=O)NCCCN3CCCC3=O)C(=O)N(Cc3ccc4c(c3)OCO4)C1=C[C@H](C(C)(C)C)O[C@@H]2C | 4.2 | · | · | 14.1
CCN(CC)C(=O)CSc1nc(Cc2ccccc2)nc2ccccc12 | -13.7 | 5.8 | -5.5 | -1.5
CCCS(=O)(=O)c1c(S(=O)(=O)CCC)c2c(C(N)=O)cccn2c1C(=O)c1ccc(F)cc1 | -1.2 | · | -1.7 | 1.3
O=C1c2ccccc2C(Nc2cccnc2)N1Cc1ccc2c(c1)OCO2 (stereo not given) | -2.0 | 0.3 | 3.2 | -2.9
O=C(O)c1cccc(NC(=O)c2cccc(S(=O)(=O)N3CCc4ccccc43)c2)c1 | -1.0 | · | 1.7 | 2.1
C=CCn1c(N)c(C(=O)NCCC2=CCCCC2)sc1=S | 31.4 | 46.5 | 1.4 | 37.6*
COCCN(C(=O)CSc1ccc2c(c1)OCCO2)c1c(N)n(CC(C)C)c(=O)[nH]c1=O | 2.7 | 94.3* | -3.0 | 2.8
COC(=O)Cn1c(=NC(=O)c2ccc([N+](=O)[O-])s2)sc2cc(Br)ccc21 | · | 98.0* | 10.8 | ·
Cc1cccc(-c2ncc(CN3CCN(CC(C)C)C(CCO)C3)cn2)c1 (stereo not given) | -2.7 | -9.8 | 4.0 | 2.3
C#CCNC(=O)C[C@H]1C[C@@]2(C(=O)OC)C(=C[C@H](C(C)C)O[C@@H]2C2CC2)N(CCCCCCCC)C1=O | 0.6 | · | · | -8.6
Cc1cccc(-n2ncc3c2CCCC3NC(=O)CCCN2CCCCC2=O)c1C (stereo not given) | · | -22.6 | -1.6 | ·
CC(=O)Nc1ccc(NC(=O)C(C)OC(=O)C2CCN(S(=O)(=O)c3cccs3)CC2)cc1 (stereo not given) | 0.7 | -1.0 | · | 3.0
